Screening data from PubChem BioAssay.
Rows were chosen to be rich in hits. Some 11% of all compounds tested hit in one or more screens of this group.
G9a block = qHTS Assay for Inhibitors of Histone Lysine Methyltransferase G9a. G9a H3K9 monomethylation, AlphaScreen, 2 h. Potency, µM (doses to about 102 µM), usual class: inhibitors. 350,000 tested, 8.8% active; further: nearly all actives have a fitted effect of over 75% in size
Target sequence (Q96KQ7 913-1193 limits assumed): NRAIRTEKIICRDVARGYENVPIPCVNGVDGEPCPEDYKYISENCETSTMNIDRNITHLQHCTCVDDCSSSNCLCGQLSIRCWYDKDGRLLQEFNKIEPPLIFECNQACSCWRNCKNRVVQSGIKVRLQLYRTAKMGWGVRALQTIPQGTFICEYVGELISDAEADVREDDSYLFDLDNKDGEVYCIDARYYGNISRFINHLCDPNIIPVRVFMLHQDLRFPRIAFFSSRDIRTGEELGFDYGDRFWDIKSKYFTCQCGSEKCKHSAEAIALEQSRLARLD
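Enzyme 20 nM + cpd, 15 min RT; add b-H3K9 pep 500 nM / SAM 20 uM; 2 h RT; anti-H3K9me1 Ab 0.5 ug/mL + SA donor / anti-rabbit acceptor beads 20 ug/mL each, 10 min; AlphaScreen read.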
Tau fibril FP = qHTS for Inhibitors of Tau Fibril Formation, Fluorescence Polarization. Microtubule-associated protein tau (Homo sapiens), P10636. K18 P301L tau heparin fibrillization, Alexa594 FP, 6 h. Potency, µM (series often up to 57.7 µM), actives largely listed as inhibitors. 280,000 tested, 0.39% active. AID 1468, 2008; further: nearly all actives have a fitted effect of over 55% in size
Target sequence (P10636 561-689 P618L limits assumed): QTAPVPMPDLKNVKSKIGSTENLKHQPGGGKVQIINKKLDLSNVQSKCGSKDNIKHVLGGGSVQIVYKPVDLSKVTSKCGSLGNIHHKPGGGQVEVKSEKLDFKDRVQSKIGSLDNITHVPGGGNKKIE
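Heparin (20 uM) drove fibril formation of recombinant tau K18 P301L, 15 uM unlabeled with 0.24 uM Alexa 594 label, for 6 hr at 37 C in 100 mM sodium acetate pH 7. Fluorescence polarization (555/632 nm) read 1 hr after 30 uM ThT.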
FBPA coupling cs = qHTS Assay for Inhibitors of Fructose-1,6-bisphosphate Aldolase from Giardia Lamblia: Coupling assay counterscreen | coupling enzyme system counterscreen, AmpLite Red fluorescence | activity change, negative = inhibition, % at 58.2 µM, hits read low | 290,000 tested, 0.67% active; in the data active means activity change below about -30%
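Final compound at 57.5 uM, incubated 10 min at RT with coupling enzyme reagent (glyceraldehyde-3-phosphate), then 20 min with substrate and AmpLite Red detection. Fluorescence read at 525/598 nm; tests interference with the coupling assay, not aldolase inhibition.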
Sfp PPTase inh = qHTS Assay for Inhibitors of Bacillus subtilis Sfp phosphopantetheinyl transferase (PPTase); 4'-phosphopantetheinyl transferase ffp (Bacillus subtilis), Q9F4F7; Biochemical Sfp PPTase activity, qHTS; Potency, µM, usual class: inhibitors; 310,000 tested, 3.5% active; AID 1490, 2009;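 further: the enzyme is Sfp with the accession as filed and its product quenches rhodamine fluorescence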
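Fluorescence-quenching assay with 15 nM Sfp, 5 uM rhodamine-CoA and 12.5 uM BHQ-2-labelled ybbR peptide in pH 7.6 Hepes/MgCl2 buffer. Enzyme was pre-incubated with compound for 15 min at room temperature. Rate was taken from the 30-min fluorescence change (525/598 nm).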
Tau fibril ThT = qHTS for Inhibitors of Tau Fibril Formation, Thioflavin T Binding; Potency, µM (highest dose often 57.4 µM), hits mostly inhibitors; AID 1460, 2008; 270,000 tested, 2.1% active; recombinant tau K18 P301L, heparin-induced fibrillization, ThT fluorescence; further: nearly all actives have a fitted effect of over 55% in size
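Tau K18 P301L fragment (15 uM unlabeled plus 0.24 uM Alexa 594-labeled) in 100 mM sodium acetate pH 7 with compound, fibrillization induced by 20 uM heparin for 6 hr at 37 C. Thioflavin T (30 uM) added, fluorescence read after 1 hr (ex 450, em 510 nm).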
Tau fluor counter = Counterscreen qHTS for Inhibitors of Tau Fibril Formation, Fluorescence Polarization | tau K18 P301L Alexa594 fluorescence, heparin fibrillization | Potency, µM (doses to about 57.7 µM) | 280,000 tested, 0.93% active | AID 1463, 2008; further: nearly all actives have a fitted effect of over 55% in size
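Human tau K18 P301L (15 uM unlabeled, 0.24 uM Alexa 594-labeled) in 100 mM sodium acetate pH 7 with 20 uM heparin, 6 hr at 37 C. ThT 30 uM added, 1 hr ambient; Alexa 594 FP and total fluorescence read at 555/632 nm.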
Large screens that a line does not name were inactive. Unless noted, the call rests on the fitted dose curve; in most records, active means well fitted curve in the direction sought with a large enough effect; inconclusive means small, poorly fitted or top-dose-only effect, or another doubt; inactive means no such curve, though single readings can be large; an effect the other way counts as inactive or inconclusive.

COc1ccc(C2C(C#N)=C(N)Nc3nc4ccccc4n32)cc1 (stereo not given)	G9a block inconclusive, Tau fibril FP inconclusive
Cc1nc(N)sc1-c1csc(Nc2ncccn2)n1	G9a block inconclusive, Tau fibril ThT 4µM
CCOC(=O)/C=c1\s/c(=C(\C#N)C(=O)NC)n(-c2ccccc2)c1=O	G9a block inconclusive, Tau fibril ThT inconclusive
COc1ccc(NC(=O)C(NS(=O)(=O)c2cccc3nsnc23)C(C)C)cc1 (stereo not given)	none (no result: FBPA coupling cs, Sfp PPTase inh)
CC1=C/C(=C\c2ccc3c(c2)OCO3)C(=O)S1	G9a block 25µM, Tau fibril ThT 6.3µM
CN(C)c1cccc(NC(=O)CCc2ccccc2)c1	G9a block 3.2µM
COC(=O)c1ccccc1S(=O)(=O)NNC(=O)c1ccccc1-n1cccc1	none (no result: G9a block, Tau fibril FP, Tau fibril ThT, Tau fluor counter)
CN(C)c1ccc(/C=N/NC(=O)C2CC2c2ccccc2)cc1 (stereo not given)	G9a block 40µM, Tau fibril ThT inconclusive, Tau fluor counter inconclusive
COc1ccc(C2=C(N3CCN(c4cccc(C)c4C)CC3)c3ccccc3C2=O)cc1	G9a block 3.2µM, Tau fibril ThT inconclusive, Tau fluor counter inconclusive (no result: FBPA coupling cs, Sfp PPTase inh)
COc1ccc(NC(=O)/C=C/c2cccc(F)c2)cn1	none
O=C(CSCc1ccc(F)cc1)N1CCc2c([nH]c3ccccc23)C1c1ccc(F)cc1 (stereo not given)	Tau fibril FP inconclusive (no result: FBPA coupling cs, Sfp PPTase inh)
CCC1(C)NC(C(=O)O)Cc2c1[nH]c1ccccc21 (stereo not given)	G9a block inconclusive (no result: Tau fibril FP, Tau fibril ThT, Tau fluor counter)
COc1ccc2cc(C)c3nnc(SCC(=O)Nc4nc(-c5ccccc5)cs4)n3c2c1	Sfp PPTase inh 79µM
COc1ccc(-c2cn3c(n2)sc2cc(C(=O)N4CCCCC4)ccc23)cc1	none (no result: FBPA coupling cs, Sfp PPTase inh)
CC(=O)NCCC(=O)Nc1nc(-c2c[nH]c3ccccc23)cs1	none (no result: Tau fibril FP, Tau fibril ThT, Tau fluor counter)
CCOc1ccc(CC(=O)NC2CC(=O)N(c3cccc(F)c3)C2)cc1 (stereo not given)	none (no result: FBPA coupling cs, Sfp PPTase inh)
CC(O)CNCCCCOc1ccc(OCc2ccccc2)cc1 (stereo not given)	none
Cc1ccc(C)c(S(=O)(=O)Nc2cc(SCC(=O)O)c(O)c3ccccc23)c1	G9a block 1.12µM, Tau fibril FP 7.94µM, FBPA coupling cs -53.2, Sfp PPTase inh 3.55µM, Tau fibril ThT 3.55µM, Tau fluor counter inconclusive
CC(=O)Nc1sc(C)c(C)c1C(=O)OCC(=O)N(CCC#N)c1cc(C)cc(C)c1	none (no result: Tau fibril FP, FBPA coupling cs, Sfp PPTase inh, Tau fibril ThT, Tau fluor counter)
COc1ccc(/C=C/C(=O)NC(=S)NN2CCCCC2c2cccnc2)cc1OC (stereo not given)	G9a block 31.6µM
Cc1occc1C(=O)NNC(=S)NC(=O)COc1ccc(Cl)cc1Cl	G9a block 8.9µM (no result: Tau fibril FP, FBPA coupling cs, Tau fibril ThT, Tau fluor counter)
Cc1cc(C(=O)Nc2ccc(N3CCOCC3)c(Cl)c2)c(C)o1	Tau fibril ThT inconclusive, Tau fluor counter inconclusive
CC(Oc1ccc(Br)cc1)C(=O)Nc1ccc(S(=O)(=O)N(C)C2CCN(C)CC2)cc1 (stereo not given)	G9a block 35.5µM (no result: Tau fibril FP, FBPA coupling cs, Sfp PPTase inh, Tau fibril ThT, Tau fluor counter)
CNC(=S)NNC(=O)COc1ccc(C)c(C)c1	G9a block 31.6µM
CCN(CC)C(c1ccc(F)cc1)c1nnnn1C1CCCCC1 (stereo not given)	G9a block 89.1µM
CCc1cccc(C)c1N1C(=O)CC(C)(C)CC1=O	none (no result: Tau fibril ThT)
COc1ccc(-c2csc(NC(=O)CSc3n[nH]c(N)n3)n2)cc1	G9a block 8.9µM
CC(=O)CSc1nc2cc3c(cc2cc1C#N)OCCO3	G9a block 1µM, FBPA coupling cs -43, Tau fibril ThT 1.6µM, Tau fluor counter inconclusive
CC(C)[C@H](NC(=O)c1nn(Cc2ccccc2)c(=O)c2ccccc12)C(=O)O	none (no result: Tau fibril FP, Tau fibril ThT, Tau fluor counter)
CN1CCN(CCCN2c3ccccc3Sc3ccccc32)CC1	G9a block 28.2µM
COc1ccc(N/C=C/C(=O)c2sc(-c3ccccc3)nc2C)cc1	Sfp PPTase inh inconclusive, Tau fibril ThT 2.51µM, Tau fluor counter inconclusive
O=C(COc1ccc2c(c1)oc(=O)c1ccccc12)NCCCN1CCOCC1	none (no result: Tau fibril FP, Tau fibril ThT, Tau fluor counter)
Clc1ccccc1-c1nccc(-n2ccnc2)n1	none (no result: G9a block)
CC(=O)N1C(=O)CC(C)N(C(C)=O)c2ccc([N+](=O)[O-])cc21 (stereo not given)	G9a block 20µM, Tau fibril ThT inconclusive
